Results: PubChem BioAssay AID1851 (National Center for Advancing Translational Sciences (NCATS), 2009)
The campaign covered roughly 16,000 compounds. About 5,100 (32%) were called active. About 25% were inconclusive and are not listed. Some of the results follow. A number with no mark means an inactive call. Calls follow the shape of the dose curve; as a rule, active = well fitted curve in the direction sought with a large enough effect; inconclusive = small, poorly fitted or top-dose-only effect, or effect the other way; inactive = no such curve, though single readings can be large or run the other way.

Target: Cytochrome P450 3A4 (Homo sapiens) (UniProt P08684)
Sequence (P08684 whole entry, looked up): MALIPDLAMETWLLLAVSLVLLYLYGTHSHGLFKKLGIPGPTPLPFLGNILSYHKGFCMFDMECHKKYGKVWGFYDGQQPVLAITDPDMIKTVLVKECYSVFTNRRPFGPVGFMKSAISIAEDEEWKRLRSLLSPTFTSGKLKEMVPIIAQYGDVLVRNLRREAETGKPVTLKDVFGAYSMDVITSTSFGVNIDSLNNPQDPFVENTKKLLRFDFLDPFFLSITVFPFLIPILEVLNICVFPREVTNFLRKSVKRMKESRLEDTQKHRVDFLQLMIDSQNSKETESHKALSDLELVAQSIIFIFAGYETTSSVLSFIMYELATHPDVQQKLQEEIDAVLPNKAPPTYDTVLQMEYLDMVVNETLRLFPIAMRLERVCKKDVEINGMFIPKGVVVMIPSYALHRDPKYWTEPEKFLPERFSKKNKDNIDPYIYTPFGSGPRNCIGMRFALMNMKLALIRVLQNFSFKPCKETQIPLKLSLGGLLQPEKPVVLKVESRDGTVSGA
Test: Cytochrome panel assay with activity outcomes
Settings: recombinant CYP, pro-luciferin dealkylation, luminescence, p450-cyp3a4; series mostly up to 57.1 µM; activity, negative = inhibition: at the top concentration
% is scaled to controls: 0 for no effect and ±100 for the full control effect.

Row | SMILES | activity, negative = inhibition | AC50
1 | C(=N\N1CCN(C2c3ccccc3-c3ccccc32)CC1)/c1cccnc1 |  | 12.6 µM (active)
2 | Nc1nc(Nc2ccccc2)nc2c1ncn2[C@@H]1O[C@@H](CO)[C@H](O)[C@@H]1O | -3.64% | 
3 | Cc1ccc(S(=O)(=O)N(CC(=O)N/N=C/c2ccc(F)cc2)c2cccc3cccnc23)cc1 |  | 1.26 µM (active)
4 | COc1ccc(OC)c2[nH]c(=O)c(CCNC(=O)COc3ccccc3)cc12 |  | 10 µM (active)
5 | Cc1noc(C)c1-c1cncnc1NCCN1CCOCC1 |  | 6.31 µM (active)
6 | CCOC(=O)N1CCN(C(=O)c2cccn3c(=O)c4cc(Cl)ccc4nc23)CC1 | 6.16% | 
7 | CCCc1nnc(NC(=O)C(CC)OC(=O)c2cc(C)nc3ccccc23)s1 (stereo not given) |  | 12.6 µM (active)
8 | Cc1ccc(C2=C(Cl)C(=O)C(c3ccc(C)cc3)=C(Cl)C2=O)cc1 | -1.66% [at 11.4 µM] | 
9 | CC(C)C(=O)Nc1ccc(Sc2ccc(F)cc2)cc1 | -3.21% | 
10 | Cc1c(Cl)c(S(N)(=O)=O)cc2c1=NC=NS=2(=O)O | -13% [at 11.4 µM] | 
11 | CCOc1c2ccc(C(=O)NCc3ccc4c(c3)OCO4)cc2nn1CC | 14.3% [at 2.29 µM] | 
12 | O=C(NCc1ccco1)c1nc2c(nnn2Cc2cccc(Cl)c2)c(=O)[nH]1 | 14.3% | 
13 | C=CC(=O)NC(NC(=O)C=C)c1ccc(Br)cc1 | -14% | 
14 | Cc1cnc(CNc2ncncc2-c2ccc(N(C)C)cc2)cn1 |  | 2 µM (active)
15 | COC(=O)c1cc(Br)c(=O)n(CCN2CCCC2)c1 | 8.19% [at 2.29 µM] | 
16 | COc1ccc(NC(=O)N2CC3(CCN(C(=O)c4cnccn4)CC3)C2)cc1 | -7.85% | 
17 | O=S(=O)(O)c1cc(O)c2c(O)c(N=Nc3cccc4ccccc34)c(S(=O)(=O)O)cc2c1 | -11.8% [at 11.4 µM] | 
18 | CN1CCN(c2ncnc3ccc(-c4cccnc4)cc23)CC1 |  | 15.8 µM (active)
19 | O=c1nc(N2CCOCC2)ccn1-c1nc(-c2ccccc2)oc1-c1ccccc1 | -11.6% | 
20 | Cc1cc(C)n(-c2nc(NC(C)C)nc(NC(C)C)n2)n1 | 0.214% [at 11.4 µM] | 
21 | COc1ccc(C(=O)NCC(=O)OCc2cccc(Br)c2)cc1 |  | 7.94 µM (active)
22 | Cn1c(=O)c2[nH]c(CCCCC(=O)O)nc2n(C)c1=O | -10.1% [at 11.4 µM] | 
23 | c1ccc(CNc2ncncc2-c2ccc3c(c2)OCO3)cc1 |  | 0.501 µM (active)
24 | Cc1cc(C(=O)N/N=C/c2cccc([N+](=O)[O-])c2)c(C)o1 | -17% | 

Row | SMILES | activity, negative = inhibition | AC50
25 | O=c1c(-c2ccc(F)cc2)nc2cnc(N3CCNCC3)nc2n1Cc1cccs1 |  | 10 µM (active)
26 | O=C(O)c1cc2c(o1)CCC/C2=N\O | -14.2% | 
27 | OC(Cc1nc2ccccc2[nH]1)c1ccccc1Cl (stereo not given) |  | 10 µM (active)
28 | O=C(CN(c1ccccc1)S(=O)(=O)c1ccccc1[N+](=O)[O-])NN=C1CCCCCCC1 | 14.3% | 
29 | CCCC[C@@H]1C[C@H]1C(NC(=O)c1ccc(-c2ccccc2)cc1)c1ccc(-c2ccccc2)cc1 (stereo not given in full) | -9.94% | 
30 | COCC(=O)N1CCC[C@@]2(CCN(c3ncccn3)C2)C1 | -13.1% | 
31 | O=C(/C=C/c1ccc(Cl)cc1)NCCSc1ccccc1 | 0.692% | 
32 | CC1CCC(NC(=O)CC(C)(C)Cc2nc3ccccc3c(=O)[nH]2)CC1 (stereo not given) | 13.9% | 
33 | Cc1cc(C)c(NC(=O)NC(=O)c2ccc(F)cc2)c(C)n1 | -0.466% | 
34 | O=C1CC(c2ccccc2)Cc2nc(N3CCc4ccccc4C3)ncc21 (stereo not given) | 2.14% [at 2.29 µM] | 
35 | CCC(C)(C)n1nnnc1C(c1cc2cc3c(cc2[nH]c1=O)OCO3)N1CCCCC1 (stereo not given) |  | 1.58 µM (active)
36 | O=c1c(-c2ccc(F)cc2)nc2cnc(N3CCOCC3)nc2n1C[C@H]1CCCO1 | -17.4% | 
37 | O=C(NCCOC12CC3CC(CC(C3)C1)C2)c1cccc(Br)c1 | -3.19% [at 2.29 µM] | 
38 | Cc1cc(N2CCN(C)CC2)n2nc(-c3ccc(Cl)cc3)nc2n1 | -14.4% [at 11.4 µM] | 
39 | O=C(C1CCCN(S(=O)(=O)c2cccc3nsnc23)C1)N1CC=C(c2ccccc2)CC1 (stereo not given) |  | 6.31 µM (active)
40 | COc1ccc(C(=O)N2CCC[C@@]3(CCN(Cc4cc(C(F)(F)F)cc(C(F)(F)F)c4)C3)C2)cc1 |  | 3.16 µM (active)
41 | Cn1c(=O)[nH]c(=O)c2c1nc(NCCCO)n2CCCc1ccccc1 | -24.3% | 
42 | COc1ccc(CNc2ncncc2-c2ccccc2C(F)(F)F)c(OC)c1 |  | 0.316 µM (active)
43 | FC(F)(F)c1ccccc1-c1cc(NCc2cccs2)ncn1 | -27.4% | 
44 | c1c[nH]c(CN2CCN(Cc3ncc[nH]3)CC2)n1 | -22.2% [at 11.4 µM] | 
45 | CCOC(=O)c1c(NC(=O)c2c(C)noc2C)sc2c1CCCCC2 | -8.22% | 
46 | CCCCSc1nnc(-c2cc3c(C(F)(F)F)nn(C)c3s2)n1C | -20.2% | 
47 | CCCc1c(OCCCOc2ccc(OCC(=O)O)cc2)ccc(CC=O)c1O | -13.9% | 
48 | N/C(=N\OC(=O)c1cc(-c2ccccc2)nc2ccccc12)c1ccc(Cl)cc1 | 28.2% | 

Row | SMILES | activity, negative = inhibition | AC50
49 | CC(=O)Oc1ccc2ccccc2c1C(NC(=O)Cc1ccccc1)c1ccc(Cl)cc1 (stereo not given) |  | 8.91 µM (active)
50 | COc1ccc(CNc2ncncc2-c2ccc(C(=O)N(C)C)cc2)c(OC)c1 |  | 0.501 µM (active)
51 | CCn1c2ccccc2c2nnc(NCCCO)nc21 | -11.6% [at 11.4 µM] | 
52 | CCCNC(=O)OC[C@@H]1O[C@H](CCO/N=C\[C@@H](C)[C@H](OCc2ccccc2)C(C)C)C=C[C@@H]1Oc1ccc(OC)cc1 |  | 3.98 µM (active)
53 | Cc1sc2ccccc2[n+]1CCC(=O)O | -6.82% [at 11.4 µM] | 
54 | CS(=O)(=O)N1CCC[C@@]2(CCN(C(c3ccccc3)c3ccccc3)C2)C1 |  | 10 µM (active)
55 | OC(CN1CCCCC1)CN1CCCCC1 | 12.3% | 
56 | O=C(CCCNS(=O)(=O)c1cccc2nsnc12)NCCc1ccccc1 |  | 7.08 µM (active)
57 | CC(=O)NCCNc1cc(-c2ccccc2CN(C)C)ncn1 | -7.94% | 
58 | Brc1ccc(C2=Nn3c(nnc3-c3cccnc3)SC2)s1 |  | 3.55 µM (active)
59 | O=S(=O)(c1ccccc1)N1CCC[C@@]2(CCN(c3ccncc3)C2)C1 |  | 3.98 µM (active)
60 | Cc1c(NC(=O)Cn2ccc([N+](=O)[O-])n2)c(=O)n(-c2ccccc2)n1C | 8.95% | 
61 | CCOC(=O)c1sc(NS(=O)(=O)c2ccccc2)nc1C | -13.8% | 
62 | CCOC(=O)C(=CNc1cccc(C)c1C)C(=O)OCC |  | 15.8 µM (active)
63 | C=CCOc1c2ccc(C(=O)NC3CCCc4ccccc43)cc2nn1C (stereo not given) | 3.25% [at 2.29 µM] | 
64 | O=C(NC1CCCCC1)C1CC=CCC1C(=O)OCC(Cl)=C(Cl)Cl (stereo not given) |  | 7.94 µM (active)
65 | CC1=C/C(=C(/c2ccc(O)c(C)c2)c2ccccc2C(=O)O)C=CC1=O |  | 1.58 µM (active)
66 | COC(=O)N1CCC2(CC1)CN(c1cccc(-c3ccccc3)c1)C2 | 4.17% | 
67 | CCOc1cc2[nH]c(=O)n(CCCC(=O)NCc3ccc(OC)cc3)c(=O)c2cc1OCC |  | 2.51 µM (active)
68 | CCOC(=O)C1CCN(C(=O)c2ccccc2NC(C)=O)CC1 | -0.79% | 
69 | O=C(O)c1ccccc1C(=O)Nc1nccs1 | -3.78% | 
70 | Cc1ccccc1-c1ccc2ncnc(N(C)C)c2c1 |  | 3.16 µM (active)
71 | C=CCn1c(SCC(=O)Nc2ncc(Cc3ccc(Br)cc3)s2)nnc1-c1ccncc1 |  | 1.41 µM (active)
72 | COC(=O)C1=C(C)N=C2SC(C)C(=O)N2C1/C=C/c1ccccc1 (stereo not given) |  | 12.6 µM (active)

Row | SMILES | activity, negative = inhibition | AC50
73 | CCCCOc1ccc(S(=O)(=O)Nc2cccnc2)cc1 |  | 2.51 µM (active)
74 | Cc1[nH]n(-c2ccccc2)c(=O)c1CCOC(=O)c1cccc(C(F)(F)F)c1 |  | 3.16 µM (active)
75 | COc1ccc(Oc2ncc3nc(-c4cn(C)c5ccccc45)c(=O)n(C4CC4)c3n2)cc1 |  | 12.6 µM (active)
76 | S=C(S)NCCCn1ccnc1 |  | 1.58 µM (active)
77 | CCCn1c2c(c(O)c(C(=O)NCc3ccccc3)c1=O)CCCC2 |  | 17.8 µM (active)
78 | COC(=O)[C@@H]1CC[C@H](C)[C@@H](c2ccc(C)cc2)N1C(=O)c1ccc(/C=N\OCC[C@@H]2C=C[C@H](OC(C)=O)[C@H](COC(C)=O)O2)cc1 | -18.2% [at 11.4 µM] | 
79 | O=C(O)CSc1sc(=S)sc1SCC(=O)O |  | 11.2 µM (active)
80 | CCn1c(SCC(=O)NC2CCCCC2)nnc1-c1cc2cccc(OC)c2o1 |  | 10 µM (active)
81 | Cc1nn(-c2ccccc2)c(Cl)c1/C=N/NC(=O)c1ccco1 | 6.52% | 
82 | COc1ccc(-c2cc(C(F)F)nc(-n3nc(C)cc3C)n2)cc1 |  | 10 µM (active)
83 | CCCS(=O)(=O)N1CCCC(C(=O)NCCCN2CCN(c3cccc(Cl)c3)CC2)C1 (stereo not given) | -22.1% | 
84 | CN(C)CCCN1c2ccccc2C(C)(C)c2ccccc21 | -18.6% [at 11.4 µM] | 
85 | c1ccc(-c2nnc(SCCC3OCCCO3)o2)cc1 | -12.2% | 
86 | Cc1ccc(CCN2CC(C(=O)NCCN3CCOCC3)CC2=O)cc1 (stereo not given) | -12.6% | 
87 | CCN(CC)CCNC(=O)c1ccc(Cl)c(S(=O)(=O)Nc2ccccc2OC)c1 |  | 14.1 µM (active)
88 | Cc1cc(C)n(-c2ccc(F)cc2)c(=O)c1C(=O)O | -11% | 
89 | COC(=O)[C@@]1(Cc2ccccc2)[C@H]2c3cc(C(=O)N4CCCC4)n(Cc4ccc(O)c(OC)c4)c3C[C@H]2CN1C(=O)c1ccccc1 |  | 2 µM (active)
90 | Cc1ccc(C(=O)CNc2nc3c(c(=O)[nH]c(=O)n3C)n2Cc2ccccc2)cc1 |  | 5.01 µM (active)
91 | COc1ccc(O[C@H]2C=C[C@@H](c3ccccc3)O[C@@H]2CO/N=C(\C)CCN2CCCCc3nc(C)c(C)cc32)cc1 |  | 3.98 µM (active)
92 | COCCNC(=O)CCn1nc(-c2ccc(Cl)cc2)ccc1=O | -26.5% | 
93 | COc1cccc(-c2nccc(NCc3ccccc3OC)n2)c1 |  | 2.51 µM (active)
94 | c1csc(CNc2ncncc2-c2ccc3c(c2)OCO3)c1 |  | inactive
95 | O=c1c(-c2ccccc2)nc2cncnc2n1C1CC1 | -32.8% | 
